Assay results as given in PubChem BioAssay (NCI).
The panel holds about 83,000 compounds, 20% with a hit somewhere; the sample as a whole holds those more often.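 Single-concentration screen, 48 h exposure, 96-well plates. Endpoint: percent growth. Below 10 = active.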 A number with no mark means an inactive call. The source made the active and inactive calls.

Key:
Test in all cases: NCI-60 one-dose screen, 48 h (100 = growth as untreated, 0 = no growth, -100 = all killed)
[1] = test system: SK-MEL-2 melanoma; conditions: 10 µM unless noted
[2] = test system: EKVX NSCLC; conditions: 10 µM unless noted
[3] = test system: SN12C renal; conditions: 10 µM unless noted
[4] = test system: UO-31 renal; conditions: 10 µM unless noted
[5] = test system: TK-10 renal; conditions: 10 µM unless noted
[6] = test system: ACHN renal; conditions: 10 µM unless noted
[7] = test system: CAKI-1 renal; conditions: 10 µM
[8] = test system: A498 renal; conditions: 10 µM unless noted
[9] = test system: CCRF-CEM leukemia; conditions: 10 µM unless noted
[10] = test system: MOLT-4 leukemia; conditions: 10 µM unless noted
[11] = test system: SR leukemia; conditions: 10 µM unless noted
[12] = test system: RPMI-8226 leukemia; conditions: 10 µM unless noted
[13] = test system: OVCAR-8 ovarian; conditions: 10 µM unless noted
[14] = test system: OVCAR-5 ovarian; conditions: 10 µM unless noted
[15] = test system: OVCAR-4 ovarian; conditions: 10 µM unless noted
[16] = test system: SK-OV-3 ovarian; conditions: 10 µM unless noted
[17] = test system: IGROV1 ovarian; conditions: 10 µM unless noted
[18] = test system: OVCAR-3 ovarian; conditions: 10 µM unless noted
[19] = test system: HS 578T breast; conditions: 10 µM unless noted
[20] = test system: NCI/ADR-RES ovarian; conditions: 10 µM unless noted

Fc1ccc(-c2cc3nc(C(Cl)Cl)nc(-c4cccs4)n3n2)cc1
growth [1]: 87.7%
growth [2]: 6.21% (active)
growth [3]: 64.5%
growth [4]: 40.6%
growth [5]: 7.64% (active)
growth [6]: -19.9% (active)
growth [7]: -20.4% (active)
growth [8]: -20.7% (active)
growth [9]: 86%
growth [10]: 65.4%
growth [11]: 83.8%
growth [12]: -3.54% (active)
growth [13]: 24%
growth [14]: 9.21% (active)
growth [15]: 29.8%
growth [16]: 32%
growth [17]: 61.2%
growth [18]: -26.2% (active)
growth [19]: -5.63% (active)
growth [20]: 5.56% (active)

CCN(CC)CCN1C(=O)c2c(c3c4cc(Br)ccc4[nH]c3c3ccc4ccccc4c23)C1=O
growth [1]: 116%
growth [2]: -88.1% (active)
growth [3]: -71.4% (active)
growth [4]: -86.1% (active)
growth [5]: -73% (active)
growth [6]: -100% (active)
growth [7]: 12.8%
growth [8]: 57.6%
growth [9]: 1.96% (active)
growth [10]: -30.7% (active)
growth [11]: -24.6% (active)
growth [12]: -42.4% (active)
growth [13]: -58.2% (active)
growth [14]: -95.2% (active)
growth [15]: 36.6%
growth [16]: 61.9%
growth [17]: -83.7% (active)
growth [19]: -4.17% (active)
growth [20]: -76.3% (active)

CCCCCc1ccc(S(=O)(=O)N(C(C)=O)c2cccc(-c3csc(N(CCN4CCN(C)CC4)C(C)=O)n3)c2)cc1
growth [1]: 92.8%
growth [2]: 61.8%
growth [3]: 62.6%
growth [4]: -69.2% (active)
growth [5]: 99.2%
growth [6]: -10.5% (active)
growth [7]: 20.5%
growth [8]: 71.1%
growth [9]: 4.61% (active)
growth [10]: -9.16% (active)
growth [11]: -17.7% (active)
growth [12]: -27.8% (active)
growth [13]: 60.7%
growth [14]: 92.2%
growth [15]: 47.1%
growth [16]: 100%
growth [17]: 46.8%
growth [19]: 72.8%
growth [20]: 48.3%

NS(=O)(=O)Oc1ccc2nc(Nc3ccc(F)c(F)c3)ccc2c1
growth [1]: 116%
growth [2]: 93.4%
growth [3]: 88%
growth [4]: 73.3%
growth [5]: 118%
growth [6]: 85.8%
growth [7]: 76.7%
growth [8]: 74.5%
growth [9]: 67.8%
growth [10]: 67%
growth [11]: 60.5%
growth [12]: 86.7%
growth [13]: 96.1%
growth [14]: 91.6%
growth [15]: 88.9%
growth [16]: 111%
growth [17]: 94.4%
growth [19]: 104%
growth [20]: 94.6%

N#C/C(=C\c1ccc2ccccc2c1)C(=O)Nc1sc2c(c1C#N)CCC2
growth [1]: 100%
growth [2]: 94.8%
growth [3]: 95.5%
growth [4]: 78.2%
growth [5]: 108%
growth [6]: 104%
growth [7]: 88.2%
growth [8]: 93.9%
growth [9]: 103%
growth [10]: 101%
growth [11]: 90.9%
growth [12]: 105%
growth [13]: 100%
growth [14]: 111%
growth [15]: 105%
growth [16]: 99.8%
growth [17]: 107%
growth [19]: 104%
growth [20]: 103%

COc1ccc(C(=O)n2cc(C=O)c3ccccc32)cc1
growth [1]: 104%
growth [2]: 97.6%
growth [3]: 94.7%
growth [4]: 70.9%
growth [5]: 123%
growth [6]: 92.4%
growth [7]: 85%
growth [8]: 122%
growth [9]: 103%
growth [10]: 101%
growth [11]: 65.5%
growth [12]: 98.2%
growth [13]: 96.4%
growth [14]: 102%
growth [15]: 111%
growth [16]: 133%
growth [17]: 93.4%
growth [19]: 101%
growth [20]: 94.7%

Cc1cc2nc(C(Cl)Cl)nc(-c3ccco3)n2n1
growth [1]: 103%
growth [2]: 63.8%
growth [3]: 93.7%
growth [4]: 90.7%
growth [5]: 89.5%
growth [6]: 22%
growth [7]: 51.2%
growth [8]: 51.7%
growth [9]: 98.2%
growth [10]: 74.3%
growth [11]: 86.8%
growth [12]: 44.3%
growth [13]: 80.5%
growth [14]: 75.8%
growth [15]: 79.5%
growth [16]: 93.3%
growth [17]: 91.1%
growth [18]: 22.4%
growth [19]: 94%
growth [20]: 62.6%

CCn1c2ccc(/C=N/OCCCN(C)C)cc2c2cc(/C=N/OCCCN(C)C)ccc21
growth [1]: 125%
growth [2]: 48.6%
growth [3]: 63.6%
growth [4]: -90.4% (active)
growth [5]: 132%
growth [6]: -15.5% (active)
growth [7]: -16.5% (active)
growth [8]: 54.1%
growth [9]: 9.36% (active)
growth [10]: 0.746% (active)
growth [11]: -40.8% (active)
growth [12]: -15.9% (active)
growth [13]: -5.7% (active)
growth [14]: 31.1%
growth [15]: 52.7%
growth [16]: 109%
growth [17]: -52.8% (active)
growth [19]: 73.8%
growth [20]: 9.38% (active)

Cn1cc2c(c1)-c1c(sc3nc(-c4ccc(NC(=O)Nc5cc(C(C)(C)C)on5)cc4)cn13)CC2
growth [1]: 65.5%
growth [2]: 60.2%
growth [3]: 59.9%
growth [4]: 18.2%
growth [5]: 95.4%
growth [6]: 42.1%
growth [7]: 28.1%
growth [8]: 32.1%
growth [9]: 28.2%
growth [10]: 12%
growth [11]: 9.8% (active)
growth [12]: -7.75% (active)
growth [13]: 53.8%
growth [14]: 74.8%
growth [15]: 57.7%
growth [16]: 49.3%
growth [17]: 66.7%
growth [19]: -0.139% (active)
growth [20]: 52.8%

C#C[C@]1(O)CC[C@H]2[C@@H]3CC=C4c5sc(Nc6ccncc6)nc5CC[C@]4(C)[C@H]3CC[C@@]21C
growth [1]: -15% (active)
growth [2]: -13.7% (active)
growth [3]: 44.1%
growth [4]: -61.8% (active)
growth [5]: 12%
growth [6]: 18.8%
growth [7]: -19.4% (active)
growth [8]: -52.2% (active)
growth [9]: 4.46% (active)
growth [10]: -18.3% (active)
growth [11]: 4.33% (active)
growth [12]: -26.6% (active)
growth [13]: 51.4%
growth [14]: 38.6%
growth [15]: 59.8%
growth [16]: -38.1% (active)
growth [17]: 24.4%
growth [19]: -33.6% (active)
growth [20]: 33.1%

C#C[C@]1(O)CC[C@H]2[C@@H]3CC=C4c5sc(Nc6cccc(C)n6)nc5CC[C@]4(C)[C@H]3CC[C@@]21C
growth [1]: -9.35% (active)
growth [2]: 8.96% (active)
growth [3]: 56.4%
growth [4]: -15.4% (active)
growth [5]: 77.2%
growth [6]: 33.1%
growth [7]: 2.65% (active)
growth [8]: -29.2% (active)
growth [9]: 2.04% (active)
growth [10]: -25.2% (active)
growth [11]: -25% (active)
growth [12]: -33.2% (active)
growth [13]: 39%
growth [14]: 56.4%
growth [15]: 56.6%
growth [16]: -7.51% (active)
growth [17]: 45.5%
growth [19]: -15.8% (active)
growth [20]: 38.5%

CC(C)c1nn(-c2ccccc2)c(N2CCCCC2)c1/C=N/NC(N)=S
growth [1]: 104%
growth [2]: 82.1%
growth [3]: 89.9%
growth [4]: 64.5%
growth [5]: 113%
growth [6]: 87.2%
growth [7]: 69.2%
growth [8]: 66.2%
growth [9]: 89.7%
growth [10]: 83.6%
growth [11]: 88.8%
growth [12]: 78.2%
growth [13]: 97.1%
growth [14]: 98.7%
growth [15]: 72.4%
growth [16]: 106%
growth [17]: 83.9%
growth [19]: 103%
growth [20]: 86.9%

CN1CCN(Cc2ccc(NC(=O)c3cncc(C#Cc4cnc5ccc(O[C@H]6CCOC6)nn45)c3)cc2C(F)(F)F)CC1
growth [1]: -88% (active)
growth [2]: -69.7% (active)
growth [3]: -48.4% (active)
growth [4]: -94% (active)
growth [5]: -87.2% (active)
growth [6]: -97.1% (active)
growth [7]: -96.2% (active)
growth [8]: -92.9% (active)
growth [9]: 2.84% (active)
growth [10]: -1.92% (active)
growth [11]: -22.8% (active)
growth [12]: -15.3% (active)
growth [13]: -72.6% (active)
growth [14]: -62.5% (active)
growth [15]: -58.9% (active)
growth [16]: -26% (active)
growth [17]: -57.6% (active)
growth [19]: -34.1% (active)
growth [20]: -30.9% (active)

Cc1cc(C(=O)Nc2ccc(SC#N)cc2)c(C)o1
growth [1]: 110%
growth [2]: 90.4%
growth [3]: 70.6%
growth [4]: 49.3%
growth [5]: 101%
growth [6]: 100%
growth [7]: 81.7%
growth [8]: 94.4%
growth [9]: 28.8%
growth [10]: 29.7%
growth [11]: 5.44% (active)
growth [12]: 83.1%
growth [13]: 98.3%
growth [14]: 115%
growth [15]: 104%
growth [16]: 111%
growth [17]: 88.9%
growth [19]: 112%
growth [20]: 100%

C#CCOc1ccc(/C=N/Nc2nc(-c3cc(Cl)ccc3Cl)cs2)cc1
growth [1]: 113%
growth [2]: 73.6%
growth [3]: 88.7%
growth [4]: 68.5%
growth [5]: 148%
growth [6]: 97.8%
growth [7]: 77.1%
growth [8]: 83.6%
growth [9]: 94.7%
growth [10]: 86.3%
growth [11]: 87.8%
growth [12]: 76.8%
growth [13]: 93.5%
growth [14]: 99.5%
growth [15]: 52.8%
growth [16]: 97.9%
growth [17]: 64.4%
growth [19]: 98.3%
growth [20]: 95%

C/C=C/C=C1\C[C@H]2CO[C@H](O2)C1=O
growth [1]: 100%
growth [2]: 103%
growth [3]: 100%
growth [4]: 88.2%
growth [5]: 108%
growth [6]: 103%
growth [7]: 98%
growth [8]: 103%
growth [9]: 78.9%
growth [10]: 90.4%
growth [11]: 53.1%
growth [12]: 95.4%
growth [13]: 99.7%
growth [14]: 103%
growth [15]: 101%
growth [16]: 103%
growth [17]: 97.7%
growth [19]: 107%
growth [20]: 98.1%
